CaV13 ICDI inh = Primary screen for inhibitors of IQ motif and Ca2+-dependent inactivation inhibitor domain binding in CACNA1D, Förster resonance energy transfer in living cells, …; HEK cells, CFP/YFP FRET ICDI-IQ, plate reader, 10 min; percent FRET-ratio fall versus neutral wells; inhibition, % at 12.3 µM; 340,000 tested, 0.098% active;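 active = mean replicate inhibition of at least 30% and at least 1% of replicates passing that level; inconclusive = only one of the two criteria is met; inactive = neither criterion is met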
ERp5 block = inhibitors of human ERp5; Q15084; ERp5 insulin aggregation, absorbance 650 nm, 90 min; inhibition, % at 9.99 µM; 350,000 tested, 0.05% active;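 active = mean replicate inhibition above about 25%, with every replicate also reaching it, limit read from the data, passing the limit was not always enough; inconclusive = only one of those two criteria met; inactive = neither criterion met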
PvdQ acylase = blocks Pseudomonas aeruginosa PvdQ acylase activity; inhibition, % at 10 µM; 340,000 tested, 0.063% active; AID 488965; purified PvdQ acylase, fluorescence plate reader; in the data active = inhibition above about 30%, passing the limit was not always enough; inconclusive = no clear call, values can overlap the other calls
PDI turbidity = PDI (human) enzyme inhibition | P07237 | PDI insulin aggregation turbidity, A650, 90 min | inhibition, % at 10 µM | 350,000 tested, 0.052% active;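 active = mean inhibition across replicates of 30% or more, whatever share of single replicates reach that level; inconclusive = mean inhibition below 30% while every single replicate reaches 30%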
Target sequence (P07237 whole entry, looked up): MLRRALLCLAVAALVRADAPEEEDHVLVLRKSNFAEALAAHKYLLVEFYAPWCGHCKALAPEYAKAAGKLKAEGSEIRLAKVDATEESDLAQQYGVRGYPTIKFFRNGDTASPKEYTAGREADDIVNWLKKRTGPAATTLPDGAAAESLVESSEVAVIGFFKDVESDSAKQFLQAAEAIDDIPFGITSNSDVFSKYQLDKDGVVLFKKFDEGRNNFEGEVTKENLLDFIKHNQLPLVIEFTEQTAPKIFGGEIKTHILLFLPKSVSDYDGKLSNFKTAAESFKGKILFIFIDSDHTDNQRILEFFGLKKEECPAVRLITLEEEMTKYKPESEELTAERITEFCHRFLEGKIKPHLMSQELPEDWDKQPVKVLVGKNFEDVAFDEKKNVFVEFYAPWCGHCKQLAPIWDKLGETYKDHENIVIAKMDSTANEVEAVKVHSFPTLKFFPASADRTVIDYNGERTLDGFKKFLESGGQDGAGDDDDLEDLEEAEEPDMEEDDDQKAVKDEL
A number is an active result. Compounds with a hit are over-represented: about 0.2% of the library has one in this group of screens.

`COC(=O)C[C@@H]1C[C@@H]2c3cc(NC(=O)Nc4ccccc4)ccc3O[C@@H]2[C@@H](CO)O1` gave ERp5 block inactive.
`C#CCOCCOCCOCCNc1nc(N2CCN(C(=O)[C@H](CCCCN)n3cc([C@@H](N)C(C)CC)nn3)CC2)nc(N2CCN(C(=O)[C@H](Cc3cc4ccccc4[nH]3)n3cc([C@@H](N)CC(C)C)nn3)CC2)n1` (some centres undefined) gave PvdQ acylase inactive and PDI turbidity 44.
`CCN(CC)Cc1c(O)c(Cl)cc2c(C)c(C)c(=O)oc12` gave PvdQ acylase inactive and PDI turbidity inactive.
CCN(CC)CCCNc1nc2ccccc2c2[nH]c3ccc(OC)cc3c12 was read as CaV13 ICDI inh inactive, ERp5 block inactive, PvdQ acylase inactive and PDI turbidity 60.
`CCC(=O)Nc1ccc2c(c1)OC[C@@H](C)N(C(=O)CN(C)C)C[C@H](C)[C@H](OC)CN(C)C2=O` gave ERp5 block inactive.
`COc1cccc(C(=O)CC(C#N)c2ccc(F)cc2)c1` (centres undefined) gave ERp5 block inactive, PvdQ acylase 69 and PDI turbidity inactive.
CN1CCN(c2nc3ccccn3c(=O)c2/C=C(\C#N)S(=O)(=O)c2ccccc2)CC1 was read as CaV13 ICDI inh 99, PvdQ acylase inactive and PDI turbidity inactive.
Cc1ccc(S(=O)(=O)Cc2ccc(C(=O)N3CCN(Cc4ccccc4)CC3)o2)cc1 was read as CaV13 ICDI inh inactive, ERp5 block inactive, PvdQ acylase inactive and PDI turbidity inactive.
O=C(NCC[C@@H]1CC[C@H](NC(=O)c2cccnc2)[C@H](CO)O1)Nc1ccc(C(F)(F)F)cc1 was read as ERp5 block inactive.
Screening Cc1cccn2c(=O)c3cc(C(=O)NC(C)C)c(=N)n(Cc4ccncc4)c3nc12 returned PvdQ acylase inactive and PDI turbidity inactive.
`CC(C)NC(=O)N(C)C[C@@H]1Oc2ccc(N(C)C)cc2C(=O)N([C@H](C)CO)C[C@@H]1C` gave ERp5 block inactive.
For Cn1nc(-c2ccccn2)nc2c(=O)n(C)c(=O)nc1-2 the results were CaV13 ICDI inh inactive, ERp5 block 102, PvdQ acylase inactive and PDI turbidity 139.
`COC(=O)C[C@H]1C[C@H]2c3cc(NC(=O)Cc4ccncc4)ccc3O[C@H]2[C@@H](CO)O1` gave CaV13 ICDI inh inactive, ERp5 block inactive and PDI turbidity inactive.
CC(C)OCCCn1c(=NC(=O)c2ccncc2)c(C#N)cc2c(=O)n3ccccc3nc21 was read as CaV13 ICDI inh inactive, PvdQ acylase inactive and PDI turbidity inactive.
CCN1CCS/C1=C\C=C\C1=[N+](CC)CCS1 was read as CaV13 ICDI inh 84, ERp5 block inactive, PvdQ acylase inactive and PDI turbidity inactive.
Screening CCC(C)NS(=O)(=O)c1ccc(OC)c(Cl)c1Cl (centres undefined) returned CaV13 ICDI inh inactive, PvdQ acylase 35 and PDI turbidity inactive.
O=C1/C(=C/c2ccc([N+](=O)[O-])cc2)Oc2cc(O)ccc21 was read as CaV13 ICDI inh inactive, ERp5 block inactive, PvdQ acylase 69 and PDI turbidity inactive.
Cc1ccc2c(c1)Oc1ccc([N+](=O)[O-])cc1C(=O)N2 was read as CaV13 ICDI inh inactive, ERp5 block inactive, PvdQ acylase inactive and PDI turbidity inactive.
Screening O=C(/C=C/c1cccs1)Nc1ccncc1 returned CaV13 ICDI inh inactive, ERp5 block inactive, PvdQ acylase 36 and PDI turbidity inactive.
Screening CCOc1ccc2nc(NCCNC(=O)Nc3ccccc3)c(C#N)cc2c1 returned CaV13 ICDI inh inactive, PvdQ acylase inactive and PDI turbidity inactive.
Screening CN(Cc1ccccc1F)c1ccc(S(=O)(=O)N2CCCC2)cn1 returned CaV13 ICDI inh inactive, ERp5 block inactive, PvdQ acylase inactive and PDI turbidity inactive.
For CC(C)CC1NC(=O)c2cc(Cl)ccc2-n2c1nc1cc(F)ccc1c2=O (centres undefined) the results were CaV13 ICDI inh inactive and ERp5 block inactive.
Screening CC(=O)N=c1c(C#N)cc2c(=O)n3ccccc3nc2n1CCCOC(C)C returned CaV13 ICDI inh active, ERp5 block inactive and PDI turbidity inactive.
CCN(CC)c1ccc2ccc(=O)oc2c1 was read as CaV13 ICDI inh inconclusive, ERp5 block inactive, PvdQ acylase inactive and PDI turbidity inactive.
For Cc1noc(C)c1S(=O)(=O)N(C)C[C@H]1Oc2ccc(NS(=O)(=O)c3cn(C)cn3)cc2CC(=O)N([C@@H](C)CO)C[C@@H]1C the results were ERp5 block inactive.
`COc1cccc2c(=O)c3ccoc3n(C)c12` gave ERp5 block inactive and PvdQ acylase inactive.
For Cc1cccc(COCC(Cc2ccccc2)N2CCN(C(=O)c3cccc(Cl)c3)CCC2=O)c1 (centres undefined) the results were CaV13 ICDI inh inactive, ERp5 block inactive, PvdQ acylase inactive and PDI turbidity inactive.
`N=c1oc2cc(O)ccc2cc1C(=O)Nc1ccc(Cl)cc1` gave CaV13 ICDI inh 113, ERp5 block inactive, PvdQ acylase inactive and PDI turbidity inactive.
COC(=O)C[C@H]1CC[C@@H]2[C@@H](COc3ccc(NC(=O)c4ccc(F)c(F)c4)cc3C(=O)N2C)O1 was read as ERp5 block inactive.
For CCN(CC)S(=O)(=O)c1ccc2c(c1)N(CC(=O)NCCN1CCOCC1)C(=O)CO2 the results were CaV13 ICDI inh inactive, ERp5 block 28, PvdQ acylase inactive and PDI turbidity inactive.
`C[C@@H]1CN([C@H](C)CO)C(=O)Cc2cc(NC(=O)Nc3cccc4ccccc34)ccc2O[C@H]1CN(C)Cc1ccc(C(F)(F)F)cc1` gave ERp5 block inactive.
For CCOc1ccc2nc(NCCCNS(=O)(=O)c3ccc(C)cc3)c(C#N)cc2c1 the results were CaV13 ICDI inh 32, ERp5 block inactive, PvdQ acylase inactive and PDI turbidity inactive.
Screening COC(=O)[C@]1(C)N[C@H](CN(C)S(=O)(=O)c2ccc(OC(F)(F)F)cc2)[C@@H]2C(=O)N(C)C(=O)[C@@H]21 returned CaV13 ICDI inh inactive, ERp5 block 34, PvdQ acylase inactive and PDI turbidity inactive.
Cc1noc(C)c1-c1ccc(C(=O)NCCc2ccccc2)c2occc12 was read as CaV13 ICDI inh 40, ERp5 block inactive and PDI turbidity inactive.
For CCn1c(N)nc2c1c(=O)n(C)c(=O)n2C the results were CaV13 ICDI inh inactive, ERp5 block inactive, PvdQ acylase inactive and PDI turbidity inactive.
COc1cccc2c(=O)c3c(cnn3C)n(C)c12 was read as CaV13 ICDI inh 35, PvdQ acylase inactive and PDI turbidity inactive.
`Cc1c(CCC(=O)O)c(=O)oc2c(C)c3occ(-c4ccc(Br)cc4)c3cc12` gave CaV13 ICDI inh inactive, ERp5 block inactive, PvdQ acylase inactive and PDI turbidity inactive.
Screening O=C(CN1C(=O)COc2ccccc21)NCCN1CCOCC1 returned CaV13 ICDI inh inactive, ERp5 block inactive, PvdQ acylase inactive and PDI turbidity inactive.

From PubChem BioAssay
